Assay results from PubChem BioAssay AID1117289 (Broad Institute, 2014).
Results with a measured potency or affinity are listed apart. Inconclusive results are not listed. Calls of active or inactive are those of the source.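 Rule for the calls: active = inhibitor whose fitted half-maximal dose is at most twice the top tested dose in every run; inconclusive = runs disagree, poor fit, or flat fit inhibiting 30 to 70%; inactive = every run inactive, flat, rising or too weak.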

The compounds below were run against Endoplasmic reticulum aminopeptidase 2 (Homo sapiens) (UniProt Q6P179) (assay: inhibition of ERAP2 Arg-AMC cleavage – biochemical, plate reader, dry powder, set 2, selectivity assay for selective ERAP1 modulator project, dose response (AID 1117289)). Conditions: purified ERAP2, Arg-AMC hydrolysis fluorescence, 1 h; series mostly up to 50 µM.
Sequence of Endoplasmic reticulum aminopeptidase 2 (Homo sapiens) (Q6P179 whole entry, looked up): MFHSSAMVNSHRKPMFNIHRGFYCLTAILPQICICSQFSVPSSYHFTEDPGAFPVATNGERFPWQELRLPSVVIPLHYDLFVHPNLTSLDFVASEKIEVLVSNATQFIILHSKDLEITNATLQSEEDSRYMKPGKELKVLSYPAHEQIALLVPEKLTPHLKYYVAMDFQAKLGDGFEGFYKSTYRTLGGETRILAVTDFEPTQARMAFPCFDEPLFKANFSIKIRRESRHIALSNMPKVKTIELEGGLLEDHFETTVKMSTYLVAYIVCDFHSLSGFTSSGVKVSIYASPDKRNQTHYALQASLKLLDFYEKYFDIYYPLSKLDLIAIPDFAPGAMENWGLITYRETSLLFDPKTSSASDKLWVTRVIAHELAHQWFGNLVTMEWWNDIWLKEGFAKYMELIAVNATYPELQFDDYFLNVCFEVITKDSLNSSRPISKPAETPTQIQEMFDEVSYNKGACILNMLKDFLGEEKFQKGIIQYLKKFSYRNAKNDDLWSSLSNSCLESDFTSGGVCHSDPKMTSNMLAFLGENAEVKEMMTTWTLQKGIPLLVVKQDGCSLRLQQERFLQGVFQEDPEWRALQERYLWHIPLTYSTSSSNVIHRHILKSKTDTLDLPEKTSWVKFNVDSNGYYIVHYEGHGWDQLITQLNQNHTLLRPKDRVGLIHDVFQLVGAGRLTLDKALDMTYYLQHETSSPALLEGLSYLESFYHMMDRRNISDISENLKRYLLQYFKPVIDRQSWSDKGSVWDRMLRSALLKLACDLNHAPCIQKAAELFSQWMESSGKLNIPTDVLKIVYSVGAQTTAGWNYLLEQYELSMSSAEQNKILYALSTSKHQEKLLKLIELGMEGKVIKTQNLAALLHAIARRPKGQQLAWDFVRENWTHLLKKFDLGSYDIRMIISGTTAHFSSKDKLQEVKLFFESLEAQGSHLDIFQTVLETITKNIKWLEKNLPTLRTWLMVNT

Activity change, negative = inhibition, inactive:
COc1ccc(C2=NN(c3ccc(C(=O)O)cc3)C(c3ccc(OC)c(OC)c3)C2)cc1 (centres undefined) 289% [at 6 µM]

outcome, inactive:
COc1ccc(C(=O)O)cc1S(=O)(=O)N1CCN(c2ccc(C(F)(F)F)cc2N)CC1
COc1ccc(C(=O)O)cc1S(=O)(=O)N(C)c1cc(C(F)(F)F)ccc1N1CCCCC1
COc1ccc(C(=O)O)cc1S(=O)(=O)Nc1cc(C(F)(F)F)ccc1N(C)C
COc1ccc(C(=O)O)cc1S(=O)(=O)Nc1cc(C)ccc1N1CCCCC1
O=C(O)c1ccc(Cl)c(S(=O)(=O)Nc2cc(C(F)(F)F)ccc2N2CCCCC2)c1
COc1ccc(C(=O)O)cc1S(=O)(=O)Nc1cc(C(F)(F)F)ccc1N1CCN(C(C)=O)CC1
COc1ccc(C(=O)O)cc1S(=O)(=O)Nc1cc(F)ccc1N1CCCCC1
COc1ccc(C(=O)O)cc1S(=O)(=O)Nc1cc(C(F)(F)F)ccc1N1CCN(C)CC1
COc1ccc(C(=O)Nc2cccc(C(F)(F)F)c2)cc1S(=O)(=O)O
COc1ccc(C(=O)O)cc1S(=O)(=O)Nc1cc(C(F)(F)F)ccc1N1CCOCC1
COc1ccc(C(=O)O)cc1S(=O)(=O)Nc1cccc(N2CCCCC2)c1C(F)(F)F
O=C(O)c1cc(F)cc(S(=O)(=O)Nc2cc(C(F)(F)F)ccc2N2CCCCC2)c1
Cc1ccc(C(=O)O)cc1S(=O)(=O)Nc1cc(C(F)(F)F)ccc1N1CCCCC1
COc1ccc(C(=O)O)cc1S(=O)(=O)Nc1ccc(N2CCCCC2)cc1C(F)(F)F
COc1ccc(C(=O)O)cc1S(=O)(=O)Nc1ccccc1N1CCCCC1
O=C(O)c1cccc(S(=O)(=O)Nc2cc(C(F)(F)F)ccc2N2CCCCC2)c1
COc1ccc(C(=O)O)cc1S(=O)(=O)Nc1cc(C(F)(F)F)ccc1N1CCCCC1
Cc1ccc(S(=O)(=O)Nc2cc(C(F)(F)F)ccc2N2CCCCC2)cc1C(=O)O
